Screening results from PubChem BioAssay.
PAD4 FP inh: human PAD4 inhibitors, primary screen, biochemical, fluorescence polarization, 1536-well format. recombinant PAD4, RCA probe fluorescence polarization. inhibition, % at 6.36 µM. AID 485272, 2010. actives 0.41% (n = 330,000);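 active = percent inhibition above a cutoff equal to the mean of all tested compounds plus 3 SD, cut at about 15% in these data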;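 also: 0% = PAD4 with RCA probe and DMSO and 100% = probe without PAD4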
Fam108B inh: mouse Fam108B serine hydrolase inhibitors, primary screen, counter-screen for RBBP9 inhibitor project, biochemical, fluorescence polarization | recombinant Fam108B, FP-Rh probe fluorescence polarization | inhibition, % at 9.51 µM | actives 0.33% (n = 300,000);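 active = inhibition above the screen mean inhibition plus 3 SD, computed separately per campaign, cut at about 18% in these data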;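 also: inhibitors lower polarization as less probe binds the enzyme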
LYPLA1 inh: LYPLA1 inhibitors, primary screen, counter-screen for PME1 inhibitor project, biochemical, fluorescence polarization, FP-Rh probe ABPP; Acyl-protein thioesterase 1 (Homo sapiens), O75608; recombinant LYPLA1; inhibition, % at 5.9 µM; actives 0.16% (n = 320,000); AID 2174, 2009;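 active = inhibition above the mean of all tested compounds plus 3 SD, set per campaign, cut at about 14% in these data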;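 also: inhibitors block serine hydrolase probe labeling of LYPLA1 so polarization falls; 0% = enzyme with DMSO and 100% = wells lacking LYPLA1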
Target sequence (O75608 whole entry, looked up): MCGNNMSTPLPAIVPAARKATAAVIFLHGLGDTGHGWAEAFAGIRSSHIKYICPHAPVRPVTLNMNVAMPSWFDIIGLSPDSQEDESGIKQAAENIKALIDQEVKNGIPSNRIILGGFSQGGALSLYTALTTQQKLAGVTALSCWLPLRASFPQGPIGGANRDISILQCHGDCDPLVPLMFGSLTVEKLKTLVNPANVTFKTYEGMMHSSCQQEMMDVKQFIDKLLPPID
GSTO1 counter: inhibitors of recombinant GSTO1, primary screen, counter-screen for RBBP9 inhibitor project, biochemical, fluorescence polarization. Glutathione S-transferase omega-1 (Homo sapiens), P78417. activity-based probe fluorescence polarization. inhibition, % at 5.96 µM. actives 1.1% (n = 300,000);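 active = inhibition above the campaign mean inhibition plus 3 SD, cut at about 35% in these data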;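 also: 0% = GSTO1-1 with DMSO and 100% = wells lacking GSTO1-1 enzyme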
Target sequence (P78417 whole entry, looked up): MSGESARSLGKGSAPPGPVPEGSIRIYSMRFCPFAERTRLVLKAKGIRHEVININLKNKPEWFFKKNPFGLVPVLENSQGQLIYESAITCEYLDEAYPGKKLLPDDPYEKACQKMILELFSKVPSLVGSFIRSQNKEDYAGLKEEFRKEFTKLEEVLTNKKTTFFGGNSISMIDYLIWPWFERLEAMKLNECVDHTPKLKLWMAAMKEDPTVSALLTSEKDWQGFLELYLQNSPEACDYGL
LYPLA2 inh: LYPLA2 inhibitors, primary screen, counter-screen for PME1 inhibitor project, biochemical, fluorescence polarization, FP-Rh probe ABPP. Acyl-protein thioesterase 2 (Homo sapiens), O95372. recombinant LYPLA2. inhibition, % at 5.9 µM. actives 0.38% (n = 320,000). AID 2177, 2009;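 active = inhibition above the screen-wide mean plus 3 SD, limit set per campaign, cut at about 26% in these data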;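 also: 0% = LYPLA2 with DMSO and 100% = wells lacking LYPLA2 enzyme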
Target sequence (O95372 whole entry, looked up): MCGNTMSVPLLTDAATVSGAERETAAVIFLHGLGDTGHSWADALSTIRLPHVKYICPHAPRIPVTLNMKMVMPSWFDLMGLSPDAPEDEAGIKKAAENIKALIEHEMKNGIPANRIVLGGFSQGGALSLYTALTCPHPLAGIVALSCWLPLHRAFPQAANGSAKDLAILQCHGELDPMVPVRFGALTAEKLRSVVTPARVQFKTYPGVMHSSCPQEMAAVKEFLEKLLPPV
PME-1 primary: PME-1 inhibitors via competitive probe labeling, primary screen, biochemical, fluorescence polarization, FP-Rh probe, HTS; Protein phosphatase methylesterase 1 (Homo sapiens), Q9Y570; recombinant PME-1; inhibition, % at 5.9 µM; actives 0.53% (n = 320,000); AID 2130, 2009;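 active = inhibition above the campaign mean of all compounds plus 3 SD, cut at about 26% in these data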;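 also: competitive labeling of PME-1 active site by serine hydrolase directed probe; 0% = PME-1 with DMSO and 100% = wells lacking PME-1 enzyme; inhibitors block probe labeling so polarization falls and inhibition rises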
GSTO1 confirm: GSTO1 inhibitor hit confirmation, counter-screen for RBBP9 inhibitor project, biochemical, fluorescence polarization, triplicate. inhibition, % at 5.96 µM. recombinant GSTO1, probe fluorescence polarization. AID 2176, 2009. actives 54% (n = 2,400). shares compounds with GSTO1 counter;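 active = inhibition above the primary screen's cutoff, its mean inhibition plus 3 SD, cut at about 35% in these data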;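 also: loss of polarization as inhibitors block binding of rhodamine sulfonate ester activity probe; 0% = GSTO1 with DMSO and 100% = wells lacking GSTO1 enzyme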
LYPLA1 confirm: LYPLA1 inhibitors, retest, confirmation, counter-screen for PME1 inhibitor project, biochemical, fluorescence polarization, FP-Rh probe ABPP; inhibition, % at 5.9 µM; shares compounds with LYPLA1 inh; actives 69% (n = 480); recombinant LYPLA1; AID 2233, 2010;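 active = mean inhibition across replicates above the hit cutoff set in the primary screen, cut at about 15% in these data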;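 also: loss of FP-Rh probe labeling of LYPLA1 seen as lower polarization; 0% = LYPLA1 with DMSO and 100% = wells lacking LYPLA1 enzyme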
LYPLA2 confirm: LYPLA2 inhibitors, retest, confirmation, counter-screen for PME1 inhibitor project, biochemical, fluorescence polarization, FP-Rh probe ABPP; shares compounds with LYPLA2 inh; recombinant LYPLA2; inhibition, % at 5.9 µM; actives 72% (n = 1,100); AID 2232, 2010;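 active = mean inhibition across replicates above the hit cutoff set in the primary screen, cut at about 26% in these data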;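 also: blocked labeling of the enzyme by serine hydrolase FP-Rh probe lowers polarization; 0% = enzyme with DMSO and 100% = wells lacking LYPLA2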
LYPLA2 gel ABPP: LYPLA2 inhibitors in proteome, late-stage follow-up, gel-based competitive ABPP, fluorescence, assay provider; shares compounds with LYPLA2 inh; rhLYPLA2 in mouse brain proteome, gel ABPP FP-Rh; inhibition, % at 20 µM; actives 30% (n = 150); AID 652029, 2013;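 active = inhibition of LYPLA2 enzyme probe labeling above about 50%, limit read from the data; inactive = inhibition below that limit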;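 also: loss of FP-Rh probe labeling of the LYPLA2 gel band measured as band density; 0% = DMSO only control band and 100% = blank gel background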
PAD4 confirm: human PAD4 inhibitors, confirmation, biochemical, fluorescence polarization | shares compounds with PAD4 FP inh | recombinant PAD4, RCA probe fluorescence polarization | inhibition, % at 6.36 µM | actives 28% (n = 1,200) | AID 488796, 2010;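 active = mean inhibition across replicates above the hit cutoff set by the earlier primary screen, cut at about 15% in these data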;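 also: inhibitors block active-site labeling by the probe so polarization falls; 0% = PAD4 with probe and DMSO and 100% = probe without PAD4 enzyme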
Starred values were filed as active, the others as inactive; nt = not tested or not shown. Shown are actives, neighbours in structure and some others; about 1.8% of the full set was active somewhere.

SMILES | PAD4 FP inh | Fam108B inh | LYPLA1 inh | GSTO1 counter | LYPLA2 inh | PME-1 primary | PAD4 confirm | others
O=c1cc(C(F)(F)F)c2cc3c4c(c2o1)CCCN4CCC3 | 35.1* | 11.9 | 18.0* | 13.7 | 17.1 | 16.4 | 38.4* | LYPLA1 confirm=9.1
CCN1CCN(Cc2cc(Br)cc(Br)c2O)CC1 | 5.4 | 6.0 | 2.8 | 7.2 | 4.6 | 5.0 | nt
Clc1ccc(C(c2ccc(Cl)cc2)n2cc[n+](CC(OCc3ccc(Cl)cc3Cl)c3ccc(Cl)cc3Cl)c2)cc1 (configuration not stated) | -0.6 | 2.9 | 22.0* | -9.5 | 32.0* | 2.0 | nt | LYPLA1 confirm=52.2*;LYPLA2 confirm=43.5*
CCC(=NCCN1CCOCC1)c1c(O)n(C2CCCCC2)c(=O)[nH]c1=O | -2.0 | -2.9 | 1.4 | -4.3 | 2.3 | -0.4 | nt
CCOc1ccccc1NC(=O)N1CCC2(CC1)OCCO2 | -2.7 | -4.3 | 2.7 | 2.4 | 5.7 | -1.3 | nt
COCCNC(=O)c1c(N)n(CCC(C)C)c2nc3ccccc3nc12 | 40.0* | 6.9 | -1.1 | 75.0* | -4.5 | 7.3 | -1.9 | GSTO1 confirm=6.4
Cc1ccc(S(=O)(=O)N(C)CCCC(=O)N2CCN(c3ccccn3)CC2)cc1 | 1.6 | -0.2 | 0.3 | -0.9 | 5.2 | -0.2 | nt
CC1=NN(c2ccccc2)C(=O)C1/C=C1/C(=O)NC(=O)N(c2cc(C)cc(C)c2)C1=O (configuration not stated) | 15.9* | -1.2 | 1.6 | 18.2 | -1.5 | 0.5 | nt
NP(=O)(OCCCc1ccccc1)Oc1ccccc1Cl (configuration not stated) | -4.4 | 2.0 | 0.6 | 2.7 | 1.8 | 59.4* | nt
CCN(CCO)c1ccc(N=Cc2c(O)n(C)c(=S)[nH]c2=O)cc1 | 39.9* | -2.6 | 0.2 | 47.6* | 5.8 | 2.2 | -5.7
CCOC(=O)c1c(NS(=O)(=O)c2ccccc2)n(CCCOC)c2nc3ccccc3nc12 | 78.9* | 8.6 | 83.2* | 93.1* | 96.2* | 33.2* | -5.2 | GSTO1 confirm=58.9*;LYPLA1 confirm=1.0;LYPLA2 confirm=0.1
O=c1[nH]c(=S)n(-c2ccccc2F)c(O)c1C=Nc1ccc(N2CCOCC2)cc1 | 17.4* | 0.1 | -1.8 | 43.1* | 2.1 | 10.1 | 3.2
O=C(COc1ccc(Cl)cc1Cl)N1CCN(C/C=C/c2ccccc2)CC1 | -2.6 | 1.8 | 13.5 | 14.1 | 75.7* | 2.9 | nt | LYPLA2 confirm=77.8*;LYPLA2 gel ABPP=56.0*
O=c1[nH]c(=S)n(-c2ccc(Br)cc2)c(O)c1C=Nc1ccc(N2CCOCC2)cc1 | -10.6 | 2.4 | -2.7 | 33.3 | -4.7 | 7.6 | nt
CN1CC[C@@]2(C)c3cc(O)ccc3N(C)C2O1 (some centres not stated) | 44.8* | 1.0 | -3.6 | 85.0* | 4.4 | 7.1 | 8.8 | GSTO1 confirm=51.5*
CCCNC(=O)N1CCC2(CC1)OCCO2 | 0.9 | -3.2 | -4.6 | 4.1 | -5.4 | 6.1 | nt
CCN(CC)C(=O)c1ccc(NC(=S)NC(=O)CCc2ccccc2)cc1 | -1.0 | 1.4 | 0.2 | 0.6 | 29.7* | 0.8 | nt | LYPLA2 confirm=20.6
O=[N+]([O-])c1ccc(NCc2ccc(Cl)cc2)c2ccncc12 | -16.5 | 4.6 | 3.2 | 2.5 | 33.3* | 6.7 | nt | LYPLA2 confirm=51.9*;LYPLA2 gel ABPP=49.0
NCCNc1ccc([N+](=O)[O-])c2cccnc12 | -10.6 | 4.1 | 1.1 | 12.6 | 2.4 | -3.2 | nt
Cc1nn(Cc2ccccc2)c(C)c1C=C1C(=O)NC(=S)NC1=O | 0.1 | -6.4 | -0.9 | 2.5 | -8.2 | -7.2 | nt
COc1ccc(-c2nc3ccc(C(=O)N4CCC5(CC4)OCCO5)cc3nc2-c2ccc(OC)cc2)cc1 | -0.7 | -7.4 | -6.5 | 1.6 | -10.1 | -1.1 | nt
O=C(COc1ccc(Cl)cc1)N1CCN(Cc2ccc([N+](=O)[O-])cc2)CC1 | -2.6 | -1.8 | 8.9 | 2.4 | 56.6* | -2.7 | nt | LYPLA2 confirm=61.1*;LYPLA2 gel ABPP=47.0
CCN(CC)c1ccc(N=Cc2c(O)n(CCc3ccc(OC)c(OC)c3)c(=O)[nH]c2=O)cc1 | -6.4 | 13.4 | -4.9 | 16.4 | 1.9 | 3.9 | nt
CN(C)C(=O)Oc1cccc2c(OC(=O)N(C)C)cccc12 | 23.7* | 2.9 | 1.5 | 8.4 | 5.9 | -4.5 | 6.8
CN1C(=O)NC(=O)/C(=C/c2ccc([N+](=O)[O-])s2)C1=O | -1.6 | 6.8 | -1.9 | 32.7 | -5.3 | -5.8 | nt
SMILES | PAD4 FP inh | Fam108B inh | LYPLA1 inh | GSTO1 counter | LYPLA2 inh | PME-1 primary | PAD4 confirm | others
O=C(O)CC1OCC=C2CN3CCC45C6=CC(=O)C(=O)C([N+](=O)[O-])=C6NC4C1C2CC35 (configuration not stated) | 66.1* | 2.7 | 1.6 | 78.6* | -2.9 | 5.7 | 60.1* | GSTO1 confirm=81.9*
COc1cc2c(cc1OC)-c1c(OC)c(OC)cc3c1[C@H](C2)N(C)CC3 | 23.0* | 4.0 | 3.0 | 47.3* | 1.8 | 3.6 | 8.8 | GSTO1 confirm=71.4*
CC1=CC(=C2C(=O)NC(=S)NC2=O)C=C(C(F)(F)F)N1CCc1ccccc1 | -0.5 | -1.9 | 0.8 | 3.6 | 0.2 | 1.2 | nt
C=CCN1CC[C@@]2(C)c3cc(O)ccc3CC1[C@@H]2C | -4.5 | 1.1 | -3.7 | 2.0 | -0.7 | 1.2 | nt
Cc1cc(OCC(=O)N2CCC(C(N)=O)CC2)c2c3c(c(=O)oc2c1)CCCC3 | 0.7 | 1.6 | -0.1 | 0.3 | 4.1 | -3.0 | nt
COc1ccc(OCC(=O)N2CCCC(N3CCN(c4ccccc4C)CC3)C2)cc1 (configuration not stated) | -1.1 | 1.1 | 1.5 | -0.5 | 4.9 | 1.9 | nt
C[C@]12CCC3C(CC[C@H]4C[C@H](OC(=O)c5cccnc5)CC[C@]34C)C1CCC2=O (some centres not stated) | -7.5 | nt | nt | nt | nt | nt | nt
Cc1[nH]n(-c2ccccc2)c(=O)c1C(c1ccc([N+](=O)[O-])cc1)c1c(C)[nH]n(-c2ccccc2)c1=O | 65.5* | 7.4 | -1.9 | 59.2* | 5.0 | 3.6 | -18.0
COC(=O)C1=C(c2cc3ccccc3o2)C[C@@H]2CC[C@H]1N2C(=O)NCc1ccc(C(F)(F)F)cc1 | -3.4 | -4.4 | -7.5 | -1.9 | -7.1 | -2.3 | nt
CNc1ccc2oc(C[C@H]3O[C@@]4(CC[C@H]3C)O[C@H]([C@H](C)C(=O)c3ccc[nH]3)[C@H](C)C[C@H]4C)nc2c1C(=O)O | 56.9* | 1.2 | -3.0 | 42.3* | 6.6 | 0.1 | 7.7 | GSTO1 confirm=7.8
